Drawing on PubChem BioAssay (Tox21), this text covers Potency for 40 molecules.

Values joined by “and” are separate entries in the source; they are usually repeats but may differ in a detail not shown here. Equal values may be shown once. Results filed as inconclusive are left out. A call without a number means that no potency is given here. Active and inactive are the calls of the source. Calls come from the whole dose curve.
Potency is the fitted concentration of half-maximal effect.

The experiment in a line: qHTS assay for small molecule agonists of the p53 signaling pathway (AID 651631). Note: nearly all actives have a fitted effect of over 15% in size. To be noted: HCT-116 p53RE-bla reporter, beta-lactamase FRET ratio, 16 h; series mostly up to 73.3 µM. From the text:
U.S. Tox21 Program National Center for Advancing Translational Sciences [NCATS] NIH Chemical Genomics Center [NCGC] U.S. Environmental Protection Agency [EPA] National Institutes of Environmental Health Sciences [NIEHS] National Toxicology Program [NTP] U.S. Food and Drug Administration [FDA] Tox21 Assay Overview: p53, a tumor suppressor protein, is activated following cellular insult, including DNA damage and other cellular stresses. The activation of p53 regulates cell fate by inducing DNA repair, cell cycle arrest, apoptosis, or cellular senescence. The activation of p53, therefore, is a good indicator of DNA damage and other cellular stresses. The CellSensor p53RE-bla HCT-116 cell line (Invitrogen) contains a stably integrated beta-lactamase reporter gene under control of the p53 response elements. The activation of the reporter gene under culture conditions can be detected by fluorescence intensity. This cell line was used to screen the Tox21 compound library in a 1536-well plate format and to identify agonists that activate the p53 signaling pathway.
Tox21 Assay Protocol Summary: The p53RE-bla cells were dispensed at 4,000 cells/5 ul/well in 1536-well black wall/clear bottom plates using a Multidrop dispenser. After the assay plates were incubated at a 37 C/5% CO2 incubator for 5 hours, 23 nL of compounds dissolved in DMSO, positive controls or DMSO only was transferred to the assay plate by a pin tool. The plates were incubated at 37 C for 16 hours. After 1 uL of LiveBLAzerTM B/G FRET substrate was added using a Flying Reagent Dispenser, the plates were incubated at room temperature for 2 hours, and fluorescence intensity was measured by an Envision plate reader.
Consider `CCCSP(=S)(OCC)Oc1ccc(SC)cc1` (stereo not given), for which the Potency entry is “inactive”.

Consider `CCCCC(CC)COC(=O)c1c(Br)c(Br)c(Br)c(Br)c1C(=O)OCC(CC)CCCC` (stereo not given), for which the Potency entry is “inactive”.

Consider `CCOC(=O)C1OC1(C)c1ccccc1` (stereo not given), for which the Potency entry was “inactive”.

Consider `CCSCc1ccccc1OC(=O)NC`, for which the Potency result was “inactive”.

Take `C1CS1`: the Potency entry is “inactive”.

Consider `Nc1cc(Cl)cc(C(=O)O)c1Cl`, for which the Potency entry is “inactive”.

On to `CCOC(=O)c1cncn1C(C)c1ccccc1` (stereo not given), for which the Potency entry is “inactive”.

In the case of `CC(C)CCCCCCCOC(=O)c1ccccc1C(=O)OCCCCCCCC(C)C`, the Potency entry was “inactive”.

For `C[N+]1(CCF)[C@@H]2CC[C@H]1CC(OC(=O)C(O)(c1ccccc1)c1ccccc1)C2` (stereo not given in full), the Potency entry was “inactive”.

For `c1ccc2c(c1)-c1cccc3cccc-2c13`, the Potency result was “inactive”.

On to `O=S(=O)(Cl)Cl`, for which the Potency entry is “inactive”.

With `CCCCC#N`, the Potency result is “inactive”.

As to `CCCC[N+]1(C)[C@@H]2CC(OC(=O)[C@H](CO)c3ccccc3)C[C@H]1[C@@H]1O[C@@H]12` (stereo not given in full), the Potency result was “inactive”.

For `CNC(=O)Oc1cccc(N=CN(C)C)c1`, the Potency entry was “inactive”.

Regarding `CCCN(CCC)c1c([N+](=O)[O-])cc(C(C)C)cc1[N+](=O)[O-]`, the Potency entry was “inactive”.

As for `Clc1ccc2ccccc2c1`, the Potency result is “inactive”.

Turning to `O=C(CCl)CCl`, the Potency is 24.3 µM (active).

Turning to `O=C(O)c1cc(I)cc(I)c1I`, the Potency entry was “inactive”.

On to `Oc1cccc(Cl)c1`, for which the Potency entry was “inactive”.

For the molecule `CCCC[N+](CCCC)(CCCC)CCCC`, the Potency result is “inactive”.

Take `C[N+](C)(C)CC1CO1` (stereo not given): the Potency entry was “inactive”.

As for `C[C@H]1O[C@H](OC2[C@@H](O)[C@@H](O)C(O)[C@H](O)[C@H]2O)[C@@H](N)C[C@@H]1N=C(N)C(=O)O` (stereo not given in full), the Potency entry is “inactive”.

Regarding `CN(C)C(=O)Nc1cccc(OC(=O)NC(C)(C)C)c1`, the Potency result is “inactive”.

As for `COc1ccc(C(O)(c2cncnc2)C2CC2)cc1` (stereo not given), the Potency result was “inactive”.

Turning to `CCC[N+](CCC)(CCC)CCC`, the Potency entry is “inactive”.

Take `CCCCC(CC)CO[N+](=O)[O-]` (stereo not given): the Potency result is “inactive”.

Regarding `CC(C)(C#N)C(C)(C)C#N`, the Potency entry was “inactive”.

As for `O=C1c2ccccc2C(=O)N1SC(Cl)(Cl)Cl`, the Potency is 8.51 µM (active) and 4.33 µM (active).

Take `CCCCC1C(=O)NC(=O)N(C2CCCCC2)C1=O` (stereo not given): the Potency entry is “inactive”.

With `CC(C)(C)NCC(O)c1cc(Cl)c(N)c(C(F)(F)F)c1` (stereo not given), the Potency result is “inactive”.

`CCCCCCCCn1sccc1=O`: the Potency is 12.2 µM (active) and 25.5 µM (active).

For `Cc1ccc2c(C)cccc2c1`, the Potency entry is “inactive”.

Turning to `C=CCOCC1CO1` (stereo not given), the Potency result is “inactive”.

Consider `COC1CC(=C(c2cccs2)c2cccs2)C[N+](C)(C)C1` (stereo not given), for which the Potency result is “inactive”.

Turning to `CCCC[P+](CC)(CCCC)CCCC` (tested in a mixture with another compound), the Potency entry is “inactive”.

For `CC(C)c1ccc(OP(=O)(Oc2ccc(C(C)C)cc2)Oc2ccc(C(C)C)cc2)cc1`, the Potency result is “inactive”.

Consider `CCCCOC(=O)CCC(=O)OCCCC`, for which the Potency entry is “inactive”.

As to `O=C(Cl)OCCOCCOC(=O)Cl`, the Potency entry was “inactive”.

As for `CCN(C(C)=O)c1cccc(-c2ccnc3c(C#N)cnn23)c1`, the Potency result was “inactive”.

`CC(C)OC(=O)Cc1ccccc1`: the Potency result is “inactive”.
